Out of some 300,000 compounds screened, about 1,000 (0.33%) were called active. The list comes from a sample in which actives are over-represented; it also holds similar structures and randomly drawn compounds. A number with no mark means an inactive call. No stated cut-off is given here; in the data, active means inhibition above about 28%; inactive means the rest.

The assay has as its system EBNA-1 (Epstein-Barr virus nuclear antigen 1), Human herpesvirus 4. In words: blockers of EBV EBNA-1 binding to DNA – biochemical, fluorescence polarization, primary screen (AID 1950). As to conditions: EBNA-1 DNA binding, at 14.8 µM, stronger effect = higher value. (In fluorescence polarisation assays a small probe gives low polarisation when free and higher when bound to something large.)
Turning to `C=CCNC(=S)/N=c1/ccccn1Cc1ccccc1`, the inhibition (usually the relative decrease from the control value, in per cent) was 3.92%.
As for `CCC1CCCCN1C(=O)CSc1nc2c(c(=O)n1C)SC(C)C2` (centres undefined), the inhibition was -3.4%.
Take `COc1ccc(C(C(=O)NCc2ccccc2)N(Cc2cccs2)C(=O)c2cnccn2)cc1` (centres undefined): the inhibition was 4.32%.
As to `O=C(OCC1OC(Oc2ccc(O)cc2)C(O)C(O)C1O)c1ccccc1` (centres undefined), the inhibition is -9.05%.
On to `N#Cc1c(NC(=O)CCCl)sc2c1CCCCC2`, for which the inhibition is -14.9%.
In the case of `COc1ccc(NC(=O)C2C3CCC(O3)C2C(=O)O)cc1OC` (centres undefined) it was 5.36%; in that of `CN(C)c1ccc(N/C=C/C(=O)C(F)(F)F)cc1`, 173% (active); in that of `O=C(N/N=C/c1sc(N2CCCCC2)nc1-c1cccs1)c1cccnc1`, -5.56%.
Take `O=C(Nc1cccc(Br)c1)c1ccc2snnc2c1`: the inhibition was -4.42%.
With `O=C(CCC(=O)OCc1cccc(C(=O)Oc2ccccc2)c1)Nc1cccc2ccccc12`, the inhibition is 0.44%.
For `COc1ccc(C(=O)Nc2ccccc2C(=O)N/N=C/c2ccc(O)c(OC)c2)cc1` the value was 6.06%; for `COc1cc(NC(=O)CN(C)S(=O)(=O)c2ccc3nc(C)sc3c2)cc(OC)c1`, 1.78%; for `CC(Oc1ccc(Br)cc1)C(=O)NCC(c1ccco1)N1CCCCC1` (centres undefined), -5.29%.
Take `CC(C)C[C@H]1CN=C(Nc2ccccc2)N1CC1CCCCC1`: the inhibition is 0.22%.
For `O=C1CC(Cc2ccc(Cl)cc2)C(=O)N1c1cc(Cl)ccn1` (centres undefined) the value was -3.65%.
In the case of `CCOc1ccc(C(C(=O)NCCOC)N(CCOC)C(=O)CCC(=O)Nc2ccccn2)cc1` (centres undefined) it was -5.61%.
In the case of `COc1ccc(NC(=O)NCc2ccc3c(c2)OCO3)c(OC)c1` it was 71.6% (active).
With `COCCNc1cc(-c2ccccc2)nc2cc(-c3cccc(F)c3)nn12`, the inhibition was -2.12%.
For `Cc1ccc(O)c(/C=N/NC(=O)COc2ccc3c(C)cc(=O)oc3c2)c1` the value was 27.9% (active).
For `CC(=O)Nc1ccc(S(=O)(=O)NCC(=O)OCc2cc(=O)oc3ccc4ccccc4c23)cc1`, the inhibition is 35.2% (active).
For `COc1ccc(C23NCCN2C(=O)c2ccccc23)cc1` (centres undefined) the value was -4.33%; for `C=CCN(c1ccc(Cl)cc1)S(=O)(=O)c1cccc(C(=O)OCC(=O)N(C)C)c1`, 11.1%; for `COc1ccc(S(=O)(=O)Nc2ccc(S(=O)(=O)N3CCCCC3)cc2)cc1OC`, -12.3%.
Regarding `O=C(Nc1cccc(NC(=O)c2cccc(F)c2)c1)c1ccccc1`, the inhibition is -2.13%.
For `COC(=O)C1=C(C)N(C(C)c2ccccc2)C(=O)/C1=C\c1ccco1` (centres undefined) the value was 9.16%; for `O=C(Nc1cccc(NC(=O)c2ccc(Br)cc2)c1)c1ccccc1`, 28.3% (active); for `CSCCC(NS(=O)(=O)c1ccc2c(c1)oc(=O)n2C)C(=O)NCc1ccccc1` (centres undefined), 1.42%.
For `Cc1ccc(NC(=O)CN(C)C(=O)Cn2nnc(-c3ccccc3)n2)cc1`, the inhibition was -4.13%.
On to `COc1cccc(CNS(=O)(=O)c2csc(C(N)=O)c2)c1`, for which the inhibition was -4.82%.
As for `COc1cccc(NC(=O)CCNS(=O)(=O)c2ccc3c(c2)oc(=O)n3C)c1`, the inhibition was -10.5%.
In the case of `C/C(=N\N=C(N)N)c1ccc(Cl)cc1` it was 39.1% (active); in that of `O=C(COC(=O)c1ncc(Cl)c(Cl)c1Cl)NCc1cccs1`, 4.36%; in that of `CCOc1ccc(CCNC(=O)COC(=O)c2ccc(F)c(S(=O)(=O)N3CCOCC3)c2)cc1OCC`, -5.23%.
For `Nc1cc(N)nc(SCc2cccc(F)c2)n1`, the inhibition is -19.7%.
In the case of `O=C(NC1CCCC1)C(c1ccccn1)N(C(=O)c1csnn1)C1CCCC1` (centres undefined) it was 2.45%; in that of `Cc1nonc1NC(=O)c1oc2ccccc2c1C`, 1.17%; in that of `Cc1cc(=O)oc2cc(OCC(=O)Nc3nnc(C4CC4)s3)ccc12`, 7.9%.
Take `Cc1[nH]n(C(N)=S)c(=O)c1N=Nc1ccc(Cl)cc1Cl`: the inhibition was 27.7% (active).
For `CCN(CC)S(=O)(=O)c1ccc(NC(=O)CN(c2cccc(F)c2)S(C)(=O)=O)cc1` the value was -22.3%; for `COc1ccc(CCn2c(NN=C3CCCC3)nc3c2c(=O)[nH]c(=O)n3C)cc1`, 1.13%.
For `CCCCNC(=O)CSc1nc2ccc(NC(=O)CSc3nnc(COc4ccccc4C)n3C)cc2s1`, the inhibition is -11.7%.
For `Cc1ccc(C(=O)NNC(=O)c2cc3cc4ccccc4nc3s2)cc1` the value was 66.7% (active).
In the case of `CC(C)CNC(=O)C(=O)Nc1ccc(N(C)C)cc1`, the inhibition is -3.03%.
For `COCCNC(=O)c1onc(CSc2cccc(C)c2)c1C(=O)O`, the inhibition was -0.97%.
Take `CCOC(=O)c1ccc(NC(=O)C2CC(=O)Nc3nc4ccccc4n32)cc1` (centres undefined): the inhibition is 30.4% (active).
In the case of `CC(=O)Nc1ccc(S(=O)(=O)Nc2nccc(/C=C/c3ccccc3F)n2)cc1` it was 3.71%; in that of `Cc1sc2c(c1C)c(=O)n(-c1ccccc1)c(=O)n2CC(=O)NCC1CCCO1` (centres undefined), 1.39%; in that of `CC(=O)CC[C@@H](C)O[C@@H]1OC(C)[C@H](O)CC1O` (some centres undefined), 4.39%.
Consider `CCOc1[nH]n(-c2ccc(Cl)cc2)c(=O)c1C=Nc1ccc(O)cc1`, for which the inhibition is 36.6% (active).
In the case of `CC(CCN1CCN=C1N(C)C)c1ccccc1` (centres undefined) it was -6.72%; in that of `COc1ccc(C(C(=O)NC2CCCC2)N(CCCO)C(=O)Cn2nnc(-c3ccc(C)o3)n2)cc1` (centres undefined), -26.3%; in that of `O=C(Nc1cccc(O)c1)c1ccc(C(=O)c2ccccc2)o1`, 10.1%.
For the compound `O=C(Cc1ccccc1)Nc1cccc(NC(=O)c2ccccc2)c1`, the inhibition was -12.9%.
Turning to `CCN(CC(=O)Nc1c(F)cccc1F)C(=O)C1CCC1`, the inhibition was -2.05%.
For `COc1cccc(N2CC(NS(=O)(=O)c3cccs3)CC2=O)c1` (centres undefined) the value was -3.98%; for `COc1ccc(C(=O)Nc2cccc(NC(=O)c3ccc(OC)cc3OC)n2)c(OC)c1`, 64.7% (active).
For the compound `O=C(Nc1ccc2ccccc2c1)Nc1ccc2snnc2c1`, the inhibition was 103% (active).
For `Cc1ccc(NC(=O)c2cc(-c3ccccc3O)n[nH]2)cc1C` the value was -0.09%; for `Cc1ccn2c(=O)nc(SCC(=O)NCc3ccc(F)cc3)nc2c1`, -14.5%; for `COc1ccc(CCn2c(NCCCN3CCOCC3)nc3c2c(=O)[nH]c(=O)n3C)cc1`, 5.1%.
In the case of `O=C(NCc1ccccc1)[C@@H]1CSC2c3ccccc3C(=O)N21` (some centres undefined) it was -9.14%.
Turning to `Cc1cc2nc3n(c2cc1C)CC1CC(C(=O)NCCC(C)C)N(C)C31` (centres undefined), the inhibition is -5.15%.
On to `CCN(CC)c1ccc2oc(=O)c(C)nc2c1`, for which the inhibition is 110% (active).
With `COc1cccc(N2CC(C(=O)Nc3c(C)cccc3C)CC2=O)c1` (centres undefined), the inhibition was -0.66%.
Consider `COc1cccc(-n2c(SCC(=O)c3c[nH]c4ccccc34)nc3ccccc3c2=O)c1`, for which the inhibition was 46.8% (active).
With `COC(=O)c1ccc(CSc2nc3ccccc3c(=O)n2-c2cccc(OC)c2)o1`, the inhibition is -0.73%.
For `CC(C)OC(=O)c1ccc(COc2ccc3ccc(=O)oc3c2)o1`, the inhibition is 0.87%.
For the compound `COc1ccc(CCNC(=S)N2CCN(S(=O)(=O)c3ccc(F)cc3)CC2)cc1`, the inhibition was 34.3% (active).
Take `Cc1cccc(NC(=O)NC2(C)CCS(=O)(=O)C2)c1` (centres undefined): the inhibition is -12.1%.
As to `COc1cccc(CNn2cn[nH]c2=S)c1OCc1ccccc1`, the inhibition is 7.14%.
For `CCCn1c2ccccc2c2cnn(CC(=O)NCCCN3CCCCC3CC)c(=O)c21` (centres undefined) the value was -11.4%; for `CC(=O)Nc1ccc(NC(=S)NC(=O)c2ccc([N+](=O)[O-])c(C)c2)cc1`, -0.91%; for `Cc1ccc2c(c1)C(O)(CC(=O)c1cccc(-n3cccc3)c1)C(=O)N2` (centres undefined), 2.62%.
For `CCc1c(C)nc2ncnn2c1N1CCC(C(=O)NCc2ccc3c(c2)OCO3)CC1`, the inhibition is 7.74%.
As for `CC(=O)N1CCCc2cc(S(=O)(=O)N3CCCC(C(=O)N4CCN(c5cccc(Cl)c5)CC4)C3)ccc21` (centres undefined), the inhibition is -6.48%.
As for `CCc1nonc1NC(=O)c1oc2ccc(Cl)cc2c1C`, the inhibition is 7.96%.
Consider `CC(C)c1nnc(NC(=O)CCC(=O)N2CCN(c3cccc(Cl)c3)CC2)s1`, for which the inhibition was -2.44%.
For the compound `CCOc1ccc(N=C2NC(=O)S/C2=C\c2ccc(O)cc2)cc1`, the inhibition is 22%.
For `COc1ccc(C)cc1NC(=O)NCCCCc1ccccc1`, the inhibition was 2.71%.
In the case of `CCN(CC(=O)Nc1c(F)cccc1F)C(=O)CN1c2cccc3cccc(c23)S1(=O)=O` it was -4.49%; in that of `CCOC(=O)CSc1nnc(NC(=O)C2CC(=O)N(c3ccc(F)cc3)C2)s1` (centres undefined), 6.41%; in that of `O=C(Nc1ccccc1)OCc1cn(-c2ccc(Cl)cc2)nn1`, 6.14%.
As to `CC(=O)N1CC(C)c2scc(C)[n+]2-c2ccccc21` (centres undefined), the inhibition was 0.91%.
In the case of `CC(C)NC(=O)NC(=O)COC(=O)c1ccc(NC(=O)CC#N)cc1` it was 8.39%; in that of `O=C(N/C(=C/c1ccc(Cl)cc1)C(=O)N1CCCCC1)c1ccco1`, 7.31%.
With `Cc1ccccc1NC(=O)C(C)OC(=O)CCC(=O)N(CC(C)C)c1c(N)n(CC(C)C)c(=O)[nH]c1=O` (centres undefined), the inhibition is -7.69%.
Consider `COc1cccc(N(CC(=O)Nc2cccc(F)c2)S(C)(=O)=O)c1`, for which the inhibition is -2.72%.
In the case of `C=CCOC(=O)C1=C[C@H](c2ccc(Br)cc2)C[C@H](OCCCCO)O1`, the inhibition was 8.07%.
For `CCCCCCCCCCCCC(NC(C)=O)(C(=O)OCC)C(=O)OCC`, the inhibition was -7.56%.
In the case of `Cc1cc(OCC(=O)NCC(O)c2ccccc2)c2c(C)c(C)c(=O)oc2c1` (centres undefined) it was 3.74%; in that of `CCC(=O)Nc1ccc(C(=O)Nc2ccc3c(c2)C(=O)N(CC2CCCO2)C3=O)cc1` (centres undefined), 57.9% (active); in that of `CN1CCN(CC(=O)C23CC4CC(CC(C4)C2)C3)CC1`, -0.65%.
With `CCOc1ccc(S(=O)(=O)N2CCN=C2Cc2ccccc2)cc1C`, the inhibition is 4.47%.
For `CCOCCCN(C)C1CCN(C(=O)c2oc3ccccc3c2NC(=O)Cc2cccc([N+](=O)[O-])c2)CC1` the value was -6.1%.

Values taken from PubChem BioAssay AID1950 (The Scripps Research Institute Molecular Screening Center, 2009).
